LYP inh 2: PTPN22 phosphatase inhibitors, primary screen, biochemical, DiFMUP fluorescence, 2 µM; actives 0.21% (n = 96,000); Tyrosine-protein phosphatase non-receptor type 22 (Homo sapiens), Q9Y2R2; recombinant LYP catalytic domain; inhibition, % at 2 µM;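 active = inhibition at 2 µM at or above a set limit, the screen mean plus 3 SD, cut at about 24% in these data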;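 note: 0% = DMSO with enzyme and 100% = enzyme fully blocked by orthovanadate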
MT1-MMP txn act: MT1-MMP promoter reporter activation – cell-based, luciferase luminescence, primary screen | HT1080 MT1-MMP promoter luciferase reporter, overnight; hits give high values | activation factor at 10 µM | actives 0.16% (n = 86,000);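 active = activation factor of at least 2 for MT1-MMP transcription at 10 µM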
LYP act: LYP phosphatase activators, primary screen, biochemical, DiFMUP fluorescence, 2 µM | activation, % at 2 µM | Tyrosine-protein phosphatase non-receptor type 22 (Homo sapiens), Q9Y2R2 | recombinant LYP; 0 = plate median, 100 = signal doubled | actives 0.11% (n = 96,000);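 active = activation at 2 µM above a set limit, the mean plus 5 SD, cut at about 37% in these data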
TNAP act mid DEA: human TNAP enzyme activators, primary screen, biochemical, luminescent, intermediate phosphate acceptor level. Alkaline phosphatase, tissue-nonspecific isozyme (Homo sapiens), P05186. purified TNAP, CDP-star luminescence, 100 mM DEA, 30 min; hits give high values; scale: 0 levamisole-inhibited, 1 vehicle-only enzyme. activation factor at 20 µM. 64,000 tested, under 10 active. AID 813, 2007;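 active = activation factor of at least 2 at 20 µM, relative to controls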
Target sequence (P05186 whole entry, looked up): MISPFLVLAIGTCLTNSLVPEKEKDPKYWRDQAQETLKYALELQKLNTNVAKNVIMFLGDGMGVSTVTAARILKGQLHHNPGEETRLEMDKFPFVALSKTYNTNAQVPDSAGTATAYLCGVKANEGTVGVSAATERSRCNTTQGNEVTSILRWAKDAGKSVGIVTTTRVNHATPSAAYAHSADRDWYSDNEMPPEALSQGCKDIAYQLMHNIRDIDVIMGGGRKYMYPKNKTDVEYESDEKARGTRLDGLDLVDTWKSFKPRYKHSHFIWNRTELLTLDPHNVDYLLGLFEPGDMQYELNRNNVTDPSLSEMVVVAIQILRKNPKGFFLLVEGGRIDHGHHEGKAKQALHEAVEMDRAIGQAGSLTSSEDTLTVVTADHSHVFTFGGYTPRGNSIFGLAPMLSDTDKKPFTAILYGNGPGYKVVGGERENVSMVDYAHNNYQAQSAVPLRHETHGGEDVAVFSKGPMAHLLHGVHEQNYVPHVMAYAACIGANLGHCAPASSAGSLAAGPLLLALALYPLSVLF
PLAP act: PLAP enzyme activators, biochemical, luminescence, HTS | purified PLAP enzyme, luminescent substrate read-out; hits give high values | activation fold at 20 µM | actives 1.2% (n = 96,000) | AID 696, 2007; in the data active = activation fold above about 2
The depositor's hits bear a star; . = not tested or not shown. A selection: hits, their analogues and other compounds. The true share with any hit is near 1.6%.

SMILES	LYP inh 2	MT1-MMP txn act	LYP act	TNAP act mid DEA	PLAP act
Cc1ccc(C)c(NC(=S)c2ccccn2)c1	-2	1.4	4	.	1.2
COCCCn1c(N)c(-c2nc3ccccc3n2C)c2nc3ccccc3nc21	9	0.9	-8	.	2*
O=C(CNc1ccccc1)N/N=C/c1cc([N+](=O)[O-])ccc1N1CCCC1	8	.	-3	.	0.9
Cc1cc2nc(C)n(CCCNC(=O)Nc3cccc4ccccc34)c2cc1C	-12	1	11	.	.
COC(=O)CSc1nc2ncccc2[nH]1	4	1.2	-2	.	1.1
CCOC(=O)c1c(-c2ccncc2)csc1N	-3	1.1	2	0.9	0.9
O=C(c1ccc(Cl)cc1)c1cnc(-c2ccc(Cl)cc2)s1	41*	.	-40	.	0.8
CN(C)CCn1c(NC(=O)c2ccc(Cl)cc2)nc2ccccc21	2	1.8	0	.	2.3*
CCOC(=O)c1cccc(C(=O)OCC)n1	7	1	-6	1	1.1
Cc1cccc(NC(=O)Cc2noc3ccccc23)c1	8	2.1*	-7	.	.
CN(C)CCCNS(=O)(=O)c1ccc(N2CCC(c3ccc(Cl)cc3)=N2)cc1	-4	.	5	.	2.3*
CCCC/C=C/C(NC(=O)Oc1cccc(C(F)(F)F)c1)c1ccccc1 (stereo not drawn)	.	1.2	.	.	.
COc1cccc(C(=O)Nc2ccc(F)c(F)c2F)c1	-7	1.3	10	.	0.8
Cc1nn(CCc2n[nH]c(=S)n2-c2cccc(Cl)c2)c(C)c1[N+](=O)[O-]	0	.	1	.	2.2*
Cc1cccc(Nc2nc(-c3cccs3)cs2)n1	-2	2.3*	1	.	.
CN1CCN(c2ccccc2NC(=O)c2cc3ccccc3o2)CC1	8	1.3	-4	.	1.4
O=c1/c(=C/c2ccco2)sc2nc(-c3ccccc3Br)nn12	.	1.1	.	0.4	2.2*
Nc1nc(SCC(=O)Nc2cc(-c3ccccc3)nn2-c2ccccc2)n[nH]1	-2	.	0	.	.
C/C(N)=C(/C#N)C(=O)COC(=O)CCS(=O)(=O)c1ccccc1	-2	.	5	.	1.3
CCOCC(=O)Nc1nc(-c2ccccc2)c(CC)s1	5	1.2	-7	.	0.9
Cc1ccc(CNC(=O)[C@H](C)[C@@H]2C[C@@]2(C)[C@@H](NC(=O)OCc2ccccc2)c2ccccc2)c(F)c1F	.	1.2	.	.	.
Cc1cccc(NC(=S)NNC(=O)c2sccc2C)c1	6	.	-4	.	2.1*
COC(=O)c1ccc(C(NC(=O)OCc2ccccc2)/C(=C/[C@@H](C)C(=O)NCc2cc(F)cc(F)c2)c2cccnc2)cc1 (stereo partly drawn)	.	1.3	.	.	.
COC(=O)c1ccc(CSc2nc3ccc(C)cc3[nH]2)o1	-6	.	3	.	2.2*
COC(=O)CC1Oc2cc3oc4c5ccccc5oc(=O)c4c3cc2O1 (stereo not drawn)	.	1.1	.	.	.
SMILES	LYP inh 2	MT1-MMP txn act	LYP act	TNAP act mid DEA	PLAP act
CCCCOc1ccccc1C1C(C(=O)OC)=CN(CC)C=C1C(=O)OC	-6	1.1	5	1.3	1.6
CCC(=O)Nc1nc2n(n1)C(c1ccc(OC)cc1)C=C(c1ccccc1)N2 (stereo not drawn)	-14	1.2	15	.	1.3
CCc1ccc(S(=O)(=O)NCc2cn3cccc(C)c3n2)s1	-6	1.1	5	0.9	1.7
O=C(Nc1ccc2ccccc2c1)[C@H]1C[C@@H]1[C@H](NP(=O)(c1ccccc1)c1ccccc1)c1ccccc1	.	1	.	.	.
CCc1ccc(S(=O)(=O)NCc2cn3ccccc3n2)s1	3	1	-2	0.7	2*
COc1ccc2nc(NC(=O)CNS(=O)(=O)c3cccs3)sc2c1	-4	1.1	8	.	2.5*
CCC1=C2CC[C@H]3C(=O)N(CC)C(=O)[C@H]3[C@H]2[C@@]2(Cc3ccccc3)C(=O)N(CCOC)C(=O)N2C1=O	.	1.2	.	.	.
COc1ccccc1-c1ccc(NC2CCCC2)nn1	0	2.1*	0	.	.
COc1cccc(N=Nc2c(=O)[nH]n3c(=O)cc(C)[nH]c23)c1	-21	.	16	.	2*
O=C(c1cc2ccccc2oc1=O)N1CCN(Cc2ccc3c(c2)OCO3)CC1	6	1	-9	0.9	1.5
COc1cccc(C2=NC(C)(C)NC(c3ccccc3O)C2)c1 (stereo not drawn)	1	2.1*	-3	0.8	0.8
Cc1onc(-c2c(F)cccc2Cl)c1C(=O)Nc1nc2ccccc2[nH]1	2	.	1	.	2*
CCC(=O)Nc1cc(NC(=O)CSc2ncc(-c3ccc(F)cc3)n2Cc2ccco2)ccc1C	0	2.1*	-2	0.9	1.7
CCOC(=O)CSc1nnc([C@@H](NC(=O)OC(C)(C)C)C(C)C)o1	6	1.1	-8	1.1	1
Cc1ccsc1C(=O)NNC(=S)NCC(C)C	8	.	-5	.	2.2*
Cn1c(=O)c(C(=O)Nc2ncccc2O)c(O)c2ccccc21	.	1.4	.	1	2.2*
CCOc1ccc(N(CC(=O)Nc2ccccc2C(=O)NCc2ccco2)S(C)(=O)=O)cc1	41*	1.1	-42	.	1.1
CCOc1cc(CNc2ncnc3nc[nH]c23)ccc1OC	.	1	.	1.1	2.2*
O=C(c1ccc(Cl)cc1)c1cn[nH]c1-c1ccccc1O	-4	1.3	7	.	.
O=C(Nc1nc2n(n1)C(c1ccccc1)C=C(c1ccccc1)N2)c1ccco1 (stereo not drawn)	-17	1.1	14	1	2.9*
O=C(Nc1nnc(-c2ccccc2Cl)o1)c1nc2ccccc2s1	-27	.	26	.	1.6
C[C@H](CO)NC(=O)[C@H]1C[C@@H]1[C@H](NP(=O)(c1ccccc1)c1ccccc1)c1ccccc1	.	1	.	.	.
CCc1ccc(-n2c(O)cnc2Nc2nc(C)cc(C)n2)cc1	3	1	-5	1.2	2.7*
CC(=O)Nc1cccc(NC(=O)CCn2cnc3cc(C)c(C)cc32)c1	25*	1.2	-25	0.9	0.8
CCCn1c(Nc2ccccc2)nc2ccccc21	-7	1.1	7	.	1
O=S(=O)(c1ccc(N2CCC(c3ccc(Cl)cc3)=N2)cc1)N(CCO)CCO	-1	1.2	4	.	2.2*
CCn1cc(C(=O)Nc2ccc(-n3cnnn3)c(OC)c2)c(=O)c2ccc(C)nc21	0	1.1	-2	1	1
CCN1CCN(C(=O)C2c3cc(OC)c(OC)cc3C(=O)N3CCc4ccccc4C23)CC1 (stereo not drawn)	-19	1.1	16	0.9	1.3

Screening results deposited in PubChem BioAssay by several laboratories.
